According to PubChem BioAssay (EPA / NIEHS):
Calls of active or inactive are those of the source. How the source made its calls: active means hit-call score of the fitted dose curve at least 0.9, where 1 is the maximum; inactive means score below 0.9.

How the values were obtained:
[1] = read-out: Interleukin-1 alpha (IL1a), IL1A (gene 3552); assay: BSK_KF3CT_IL1a: BioMAP Diversity Plus: KF3CT Assay for Interleukin-1 alpha (IL1a) Biomarker Activity (AID 2283070); conditions: primary human keratinocytes with fibroblasts; actives raise or lower the signal
Summary of the method: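 Readout is IL-1a level by ELISA, compared bidirectionally with DMSO as baseline. Cells: human keratinocytes co-cultured with foreskin fibroblasts, harvested 24 h post-dose.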

[2] = read-out: TIMP metallopeptidase inhibitor 2 (TIMP2), TIMP2 (gene 7077); assay: BSK_KF3CT_TIMP2: BioMAP Diversity Plus: KF3CT Assay for TIMP metallopeptidase inhibitor 2 (TIMP2) Biomarker Activity (AID 2283071); conditions: primary human keratinocytes with fibroblasts; actives raise or lower the signal
Summary of the method: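 TIMP-2 measured by ELISA at 24 h in human keratinocyte/fibroblast primary co-cultures exposed to chemicals. Both increases and decreases were fitted against DMSO. Parallel cultures were stained with SRB for total protein as an overt-cytotoxicity check.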

[3] = read-out: Transforming growth factor beta 1 (TGFb1), TGFB1 (gene 7040); assay: BSK_KF3CT_TGFb1: BioMAP Diversity Plus: KF3CT Assay for Transforming growth factor beta 1 (TGFb1) Biomarker Activity (AID 2283072); conditions: primary human keratinocytes with fibroblasts; actives raise or lower the signal
Summary of the method: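 ELISA quantifies TGF-b1 at 24 h post-dose in a primary human skin co-culture of keratinocytes and fibroblasts, with gain or loss judged against DMSO. Parallel SRB total-protein staining flags overt cytotoxicity.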

[4] = read-out: C-C motif chemokine 2 (Homo sapiens) (UniProt P13500); assay: BSK_KF3CT_MCP1: BioMAP Diversity Plus: KF3CT Assay for Monocyte Chemoattractant Protein 1 (MCP1/CCL2) Biomarker Activity (AID 2283073); conditions: primary human keratinocytes with fibroblasts; actives raise or lower the signal
Summary of the method: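 Human keratinocyte–foreskin fibroblast co-culture; MCP-1 measured by ELISA 24 h after dosing. Bidirectional fit vs DMSO; cytotoxicity tracked by SRB total protein in parallel cultures.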

[5] = read-out: Matrix Metallopeptidase 9 (MMP9), MMP9 (gene 4318); assay: BSK_KF3CT_MMP9: BioMAP Diversity Plus: KF3CT Assay for Matrix Metallopeptidase 9 (MMP9) Biomarker Activity (AID 2283074); conditions: primary human keratinocytes with fibroblasts; actives raise or lower the signal;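 on AC50: MMP9 protein level quantified by ELISA in the co-culture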
Summary of the method: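 Values come from bidirectional fitting relative to DMSO of MMP-9 levels, which were measured by ELISA. Measurements were taken 24 h after chemical dosing of a keratinocyte and foreskin fibroblast co-culture.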

[6] = read-out: urokinase plasminogen activator (uPA), PLAU (gene 5328); assay: BSK_KF3CT_uPA: BioMAP Diversity Plus: KF3CT Assay for urokinase plasminogen activator (uPA) Biomarker Activity (AID 2283075); conditions: primary human keratinocytes with fibroblasts; actives raise or lower the signal
Summary of the method: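 Values derive from bidirectional fitting against DMSO controls. Keratinocyte/foreskin fibroblast co-cultures received chemical; 24 h later uPA was detected by ELISA, with SRB total-protein staining in parallel wells for overt cytotoxicity.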

[7] = read-out: CD40, CD40 (gene 958); assay: BSK_LPS_CD40: BioMAP Diversity Plus: LPS Assay for CD40 Biomarker Activity (AID 2283076); conditions: primary human HUVEC with PBMC; actives raise or lower the signal
Summary of the method: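 HUVEC plus PBMC co-culture stimulated with LPS; CD40 quantified by ELISA 24 h after compound dosing. Fitting was bidirectional relative to DMSO. SRB staining of parallel cultures flagged overt cytotoxicity.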

[8] = read-out: E-selectin (Homo sapiens) (UniProt P16581); assay: BSK_LPS_Eselectin: BioMAP Diversity Plus: LPS Assay for Eselectin Biomarker Activity (AID 2283077); conditions: primary human HUVEC with PBMC; actives raise or lower the signal
Summary of the method: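 Human umbilical vein endothelial cells co-cultured with PBMC under LPS stimulation; cell-surface E-selectin measured by ELISA 24 h after dosing. Change in either direction versus DMSO, with SRB total-protein staining in parallel cultures for cytotoxicity.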

[9] = read-out: Interleukin-8 (IL8), CXCL8 (gene 3576); assay: BSK_LPS_IL8: BioMAP Diversity Plus: LPS Assay for Interleukin-8 (IL8) Biomarker Activity (AID 2283078); conditions: primary human HUVEC with PBMC; actives raise or lower the signal
Summary of the method: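 Human umbilical vein endothelial cells co-cultured with PBMC, LPS-stimulated, exposed to compound for 24 h. IL-8 quantified by ELISA; fitted in both directions against DMSO, with SRB total-protein staining of parallel cultures for cytotoxicity.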

[10] = BSK_LPS_SRB: Viability Assessment in the BioMAP Diversity Plus: LPS Assay (AID 2283079); conditions: primary human HUVEC with PBMC;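 further: total protein by sulforhodamine B absorbance as a cytotoxicity measure; measured one day after compound addition; fitted in both directions against DMSO so loss or gain of signal counts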
Summary of the method: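 Co-culture of human umbilical vein endothelial cells and PBMC, read 24 h after dosing. Total protein by 0.1% SRB staining after 10% TCA fixation, absorbance at 560 nm; bidirectional fit against DMSO.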

[11] = read-out: Interleukin-1 alpha (IL1a), IL1A (gene 3552); assay: BSK_LPS_IL1a: BioMAP Diversity Plus: LPS Assay for Interleukin-1 alpha (IL1a) Biomarker Activity (AID 2283080); conditions: primary human HUVEC with PBMC; actives raise or lower the signal
Summary of the method: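 Human umbilical vein endothelial cells co-cultured with PBMC and stimulated with LPS; IL-1a measured by ELISA 24 h after dosing. Bidirectional fitting against DMSO; cytotoxicity checked by SRB staining in parallel cultures.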

[12] = read-out: Monocyte Chemoattractant Protein-1 (MCP1), CCL2 (gene 6347); assay: BSK_LPS_MCP1: BioMAP Diversity Plus: LPS Assay for Monocyte Chemoattractant Protein-1 (MCP1) Biomarker Activity (AID 2283081); conditions: primary human HUVEC with PBMC; actives raise or lower the signal;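 on AC50: secreted MCP-1 protein quantified by ELISA in culture supernatant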
Summary of the method: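 Human umbilical vein endothelial cells co-cultured with PBMC, LPS-stimulated; secreted MCP-1 measured by ELISA 24 h after compound addition. Bidirectional curve fitting against DMSO baseline; SRB total-protein staining in parallel cultures for cytotoxicity.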

[13] = BSK_LPS_PGE2: BioMAP Diversity Plus: LPS Assay for Prostaglandin E2 (PGE2) Biomarker Activity (AID 2283082); conditions: primary human HUVEC with PBMC; actives raise or lower the signal;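 on AC50: secreted prostaglandin E2 measured by ELISA in LPS-stimulated co-culture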
Summary of the method: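 PGE2 release measured by ELISA in an LPS-activated co-culture of human umbilical vein endothelial cells and peripheral blood mononuclear cells, read at 24 h post-dosing. DMSO served as baseline for bidirectional curve fitting.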

[14] = read-out: Macrophage colony-stimulating factor (MCSF), CSF1 (gene 1435); assay: BSK_LPS_MCSF: BioMAP Diversity Plus: LPS Assay for Macrophage colony-stimulating factor (MCSF) Biomarker Activity (AID 2283083); conditions: primary human HUVEC with PBMC; actives raise or lower the signal
Summary of the method: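 HUVEC–PBMC co-culture, M-CSF measured by ELISA 24 h after chemical dosing. Fitted in both directions relative to DMSO as negative control; overt cytotoxicity assessed by SRB total-protein staining in parallel cultures.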

[15] = read-out: Tissue Factor, F3 (gene 2152); assay: BSK_LPS_TissueFactor: BioMAP Diversity Plus: LPS Assay for Tissue Factor Biomarker Activity (AID 2283084); conditions: primary human HUVEC with PBMC; actives raise or lower the signal
Summary of the method: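 Human umbilical vein endothelial cells co-cultured with PBMC were dosed with compound. Cell-surface CD142 was measured by ELISA 24 h later. Activity was fitted bidirectionally against DMSO, with SRB total-protein staining in parallel cultures for cytotoxicity.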

[16] = read-out: Tumor necrosis factor (Homo sapiens) (UniProt P01375); assay: BSK_LPS_TNFa: BioMAP Diversity Plus: LPS Assay for Tumour Necrosis Factor alpha (TNFa) Biomarker Activity (AID 2283085); conditions: primary human HUVEC with PBMC; actives raise or lower the signal;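 on AC50: TNFa protein level quantified by ELISA in the co-culture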
Summary of the method: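 TNFa was quantified by ELISA in LPS-activated co-cultures of human endothelial cells and PBMC, 24 h post-dosing. Both increases and decreases versus DMSO were fitted.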

[17] = read-out: Vascular cell adhesion molecule 1 (VCAM1), VCAM1 (gene 7412); assay: BSK_LPS_VCAM1: BioMAP Diversity Plus: LPS Assay for Vascular cell adhesion molecule 1 (VCAM1) Biomarker Activity (AID 2283086); conditions: primary human HUVEC with PBMC; actives raise or lower the signal
Summary of the method: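 VCAM-1 quantified by ELISA in an LPS-activated co-culture of human endothelial cells and peripheral blood mononuclear cells, read 24 h post-treatment. Fitted in both directions versus DMSO; parallel SRB staining flags overt cytotoxicity.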

[18] = read-out: CD38, CD38 (gene 952); assay: BSK_SAg_CD38: BioMAP Diversity Plus: SAg Assay for CD38 Biomarker Activity (AID 2283087); conditions: primary human HUVEC with PBMC; actives raise or lower the signal
Summary of the method: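 CD38 quantified by ELISA (fluorescence) in a superantigen-activated endothelial cell–PBMC co-culture at 24 h post-dose. Activity fitted in both directions relative to DMSO; parallel SRB and Alamar Blue cytotoxicity read-outs.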

[19] = read-out: CD40, CD40 (gene 958); assay: BSK_SAg_CD40: BioMAP Diversity Plus: SAg Assay for CD40 Biomarker Activity (AID 2283088); conditions: primary human HUVEC with PBMC; actives raise or lower the signal
Summary of the method: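 HUVEC plus PBMC co-culture, superantigen-activated, with CD40 read by ELISA 24 h after dosing. Curves fitted in both directions against DMSO. Overt cytotoxicity checked by parallel SRB total-protein staining.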

[20] = read-out: CD69, CD69 (gene 969); assay: BSK_SAg_CD69: BioMAP Diversity Plus: SAg Assay for CD69 Biomarker Activity (AID 2283089); conditions: primary human HUVEC with PBMC; actives raise or lower the signal;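 on AC50: cell surface CD69 protein quantified by ELISA with fluorescence detection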
Summary of the method: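 Values derive from bidirectional fitting relative to DMSO vehicle. Cells: umbilical vein endothelium plus peripheral blood mononuclear cells, treated 24 h before fluorescent ELISA for CD69.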

Measured: AC50

Chain of E-selectin (Homo sapiens) (P16581 whole entry, looked up): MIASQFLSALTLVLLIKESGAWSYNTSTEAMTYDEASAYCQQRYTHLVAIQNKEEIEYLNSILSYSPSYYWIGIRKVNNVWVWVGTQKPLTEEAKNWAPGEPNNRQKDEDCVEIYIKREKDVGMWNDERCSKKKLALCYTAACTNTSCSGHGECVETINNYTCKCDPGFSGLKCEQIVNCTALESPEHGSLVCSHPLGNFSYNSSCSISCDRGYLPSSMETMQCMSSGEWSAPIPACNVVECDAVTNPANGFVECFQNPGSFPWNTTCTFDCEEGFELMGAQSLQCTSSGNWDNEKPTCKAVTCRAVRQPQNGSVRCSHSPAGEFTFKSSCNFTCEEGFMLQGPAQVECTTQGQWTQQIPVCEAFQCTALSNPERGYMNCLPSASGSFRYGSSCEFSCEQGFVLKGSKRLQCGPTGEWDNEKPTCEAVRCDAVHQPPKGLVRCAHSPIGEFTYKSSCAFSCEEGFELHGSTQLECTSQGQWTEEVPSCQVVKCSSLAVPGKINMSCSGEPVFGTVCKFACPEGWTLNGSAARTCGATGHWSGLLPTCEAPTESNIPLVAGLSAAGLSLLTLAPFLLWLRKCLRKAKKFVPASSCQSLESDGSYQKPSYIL
Chain of Tumor necrosis factor (Homo sapiens) (P01375 whole entry, looked up): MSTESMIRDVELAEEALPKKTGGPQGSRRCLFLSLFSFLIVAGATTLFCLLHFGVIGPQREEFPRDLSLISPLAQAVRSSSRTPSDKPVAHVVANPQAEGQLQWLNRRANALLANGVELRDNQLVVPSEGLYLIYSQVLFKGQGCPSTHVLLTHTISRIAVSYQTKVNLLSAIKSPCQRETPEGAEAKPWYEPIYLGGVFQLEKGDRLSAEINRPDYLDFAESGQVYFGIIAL

CON=C(C(=O)OC)c1ccccc1CON=C(C)c1cccc(C(F)(F)F)c1
active: [4] 6.61 µM | [5] 3.97 µM | [7] 13.5 µM | [8] 0.25 µM | [9] 3.35 µM | [10] 6.96 µM | [12] 2.93 µM | [13] 1.14 µM | [14] 5.49 µM | [16] 5.02 µM | [18] 5.63 µM | [19] 5.02 µM
inactive: [1] | [2] | [3] | [6] | [11] | [15] | [17]

CN1COCN(Cc2cnc(Cl)s2)C1=N[N+](=O)[O-]
active: [19] 3.79 µM
not listed: [15]
inactive: all other assays above

CC(C)[C@H](C(=O)O[C@H](C#N)c1cccc(Oc2ccccc2)c1)c1ccc(Cl)cc1
active: [8] 7.16 µM | [9] 5.9 µM
not listed: [2] | [13]
inactive: all other assays above

CNC(=O)ON=C(C)SC
active: [13] 0.564 µM
inactive: all other assays above

CCOP(=S)(OCC)Oc1ccc2c(C)c(Cl)c(=O)oc2c1
active: [1] 14.4 µM
inactive: all other assays above

CC(C)=CC1C(C(=O)OCN2C(=O)C3=C(CCCC3)C2=O)C1(C)C (stereo not given)
active: [5] 3.97 µM | [7] 11.4 µM | [8] 35.1 µM | [9] 26.9 µM | [12] 9.93 µM | [13] 4.14 µM | [14] 34.3 µM | [16] 31.7 µM | [17] 28.5 µM | [18] 32.2 µM | [19] 20.5 µM | [20] 20 µM
inactive: [1] | [2] | [3] | [4] | [6] | [10] | [11]

COc1cc(OC)nc(Sc2cccc(Cl)c2C(=O)O)n1
not listed: [15]
inactive: all other assays above

CC(Oc1cccc(Cl)c1)C(=O)O (stereo not given)
active: [1] 1.15 µM
inactive: all other assays above

CC(C)N(C(=O)SCC(Cl)=C(Cl)Cl)C(C)C
active: [1] 30.5 µM | [2] 36.4 µM | [4] 30.5 µM | [5] 36.6 µM | [6] 32.6 µM | [7] 29.9 µM | [8] 31.6 µM | [9] 29.5 µM | [10] 29.1 µM | [11] 26.4 µM | [12] 31.7 µM | [13] 34.7 µM | [14] 29.5 µM | [16] 32.3 µM | [17] 29.8 µM | [18] 31.3 µM | [19] 30.9 µM | [20] 36.6 µM
inactive: [3]

FC(F)C(F)(F)OCC(Cn1cncn1)c1ccc(Cl)cc1Cl (stereo not given)
active: [7] 17.1 µM | [10] 20 µM | [13] 2.52 µM | [14] 30.7 µM | [17] 32.8 µM | [18] 20 µM | [20] 30 µM
not listed: [19]
inactive: all other assays above

CCOP(=S)(OCC)Oc1cc(C)nc(C(C)C)n1
active: [16] 20 µM
not listed: [15]
inactive: all other assays above

O=c1ccc(=O)[nH][nH]1
not listed: [15]
inactive: all other assays above
